Experimental data as given in the antibiotic and cytotoxicity screens of Wong et al. (2023).
Screen size: about 39,000 compounds; about 3,300 (8.5%) were called active. For the sample, actives were picked, then their nearest neighbours and some compounds at random.

tested on: HepG2; assay: cytotoxicity call (relative viability < 0.9); settings: 10 µM

SMILES | cytotoxicity call
CN1CCN(C(=O)C[C@H]2CC[C@@H]3[C@@H](COc4ccc(NC(=O)C5CCCCC5)cc4C(=O)N3C)O2)CC1 | inactive
C[C@@H]1CCCCO[C@@H](CN(C)Cc2ccc(C(=O)O)cc2)[C@H](C)CN([C@H](C)CO)C(=O)c2cc(NS(=O)(=O)c3ccccc3)ccc2O1 | inactive
Nc1nc(/C(=N/O)C(=O)N[C@@H]2C(=O)N3C(C(=O)O)=C(/C=C4\CCN([C@@H]5CCNC5)C4=O)CS[C@H]23)ns1 | inactive
CC1(C)CC(=O)c2c(C(F)(F)F)nn(-c3ccc(C(N)=O)c(O[C@H]4CC[C@H](N)CC4)c3)c2C1 | inactive
COc1cc2c(cc1-c1coc3c4c(ccc3c1=O)OC(C)(C)CC4)OCO2 | inactive
CC(C)c1nc2cc3sc(C(C)C)nc3cc2s1 | inactive
C[C@@H]1CN([C@@H](C)CO)C(=O)c2cccc(NC(=O)CCCCCC(=O)Nc3ccccc3N)c2O[C@H]1CN(C)C(=O)Nc1ccc(C(F)(F)F)cc1 | inactive
C[C@@H]1CN([C@@H](C)CO)C(=O)c2cc(NC(=O)Nc3ccc4c(c3)OCO4)ccc2O[C@H]1CN(C)C(=O)Nc1ccc(C(F)(F)F)cc1 | inactive
CN1CCN(CCO)CC1 | inactive
C[C@@H]1CCCCO[C@H](CN(C)Cc2ccncc2)[C@@H](C)CN([C@@H](C)CO)C(=O)c2cc(NC(=O)Nc3ccc(F)cc3)ccc2O1 | inactive
C[C@@H]1CCCCO[C@H](CN(C)Cc2ccc(C(=O)O)cc2)[C@@H](C)CN([C@@H](C)CO)C(=O)c2cc(NC(=O)NC3CCCCC3)ccc2O1 | inactive
COc1cc(C2c3cc4c(cc3C(OC3OC5COC(C)OC5C(O)C3O)C3COC(=O)C23)OCO4)cc(OC)c1O (stereo not given) | inactive
CO[C@@H]1CN(C)C(=O)c2cc(NC(=O)C3CC3)ccc2OC[C@H](C)N(C(=O)Cc2ccccn2)C[C@H]1C | inactive
Cc1noc(C)c1S(=O)(=O)Nc1ccc2c(c1)CC(=O)N([C@H](C)CO)C[C@H](C)[C@H](CN(C)Cc1ccc(-c3ccccc3)cc1)O2 | inactive
CN(C(=O)CN(CCO)CC(=O)N(C)C(C)(C)Cc1ccccc1)C(C)(C)Cc1ccccc1 | active
COc1ccc(COC[C@]23Oc4ccccc4[C@H]([C@H]2CO[Si](C)(C)C(C)(C)C)N(C(=O)CC(C)=O)C(=O)N3C)cc1 | inactive
C[C@@H]1CN([C@H](C)CO)C(=O)c2cc(NC(=O)Nc3ccccc3)ccc2O[C@@H](C)CCCCO[C@H]1CN(C)Cc1ccc(C(F)(F)F)cc1 | active
C[C@@H]1CCCCO[C@H](CN(C)C(=O)Nc2cccc3ccccc23)[C@H](C)CN([C@@H](C)CO)C(=O)c2cc(NC(=O)Nc3ccc4c(c3)OCO4)ccc2O1 | inactive
C[C@@H]1CN([C@H](C)CO)C(=O)Cc2cc(NS(=O)(=O)c3ccc(F)cc3)ccc2O[C@@H]1CN(C)C(=O)Nc1cccc2ccccc12 | inactive
C[C@H](CO)N1C[C@H](C)[C@H](CN(C)S(=O)(=O)c2ccc(F)cc2)Oc2ncc(Br)cc2C1=O | inactive
C[C@H]1CN([C@@H](C)CO)C(=O)Cc2cc(NC(=O)Nc3ccc(C(F)(F)F)cc3)ccc2O[C@@H]1CN(C)C(=O)Nc1ccc(C(F)(F)F)cc1 | inactive
COc1ccc(NC(=O)Nc2ccc3c(c2)C(=O)N([C@@H](C)CO)C[C@H](C)[C@@H](CN(C)C(=O)CCC(F)(F)F)OCCCC[C@@H](C)O3)cc1 | inactive

SMILES | cytotoxicity call
COc1cccc(S(=O)(=O)Nc2ccc3c(c2)[C@@H]2C[C@@H](CC(=O)NCc4cccc(F)c4)O[C@@H](CO)[C@@H]2O3)c1 | inactive
C[C@H](N)CCC(=O)NCS(=O)(=O)O | inactive
C=C(C)C(=O)N1CCC=CC1=O | inactive
CC(C)Cc1ccc([C@@H](C)c2nc(-c3cccs3)no2)cc1 | inactive
C[C@H]1CN([C@@H](C)CO)C(=O)Cc2cc(NC(=O)Nc3cccc4ccccc34)ccc2O[C@H]1CN(C)Cc1ccc(C(F)(F)F)cc1 | active
C[C@H](CO)N1C[C@H](C)[C@H](CN(C)CC2CCCCC2)OCCCC[C@H](C)Oc2ccc(NC(=O)Nc3ccccc3)cc2C1=O | active
C[C@@H]1CCCCO[C@H](CN(C)S(=O)(=O)c2cn(C)cn2)[C@@H](C)CN([C@@H](C)CO)C(=O)c2cc(NC(=O)c3ccncc3)ccc2O1 | inactive
C[C@@H]1CCCCO[C@H](CN(C)CC2CCCCC2)[C@H](C)CN([C@@H](C)CO)C(=O)c2cc(NC(=O)c3ccncc3)ccc2O1 | inactive
COc1ccc(S(=O)(=O)N[C@@H]2C=C[C@@H](CC(=O)N3CCC(Cc4ccccc4)CC3)O[C@H]2CO)cc1 | inactive
CCOc1nc2cccc(C(=O)OCc3oc(=O)oc3C)c2n1Cc1ccc(-c2ccccc2-c2noc([O-])n2)cc1.[K+] | inactive
O=C(C[C@@H]1CC[C@H]2[C@@H](COC[C@@H](O)CN2S(=O)(=O)c2ccc(Cl)cc2)O1)N[C@@H]1CCN(Cc2ccccc2)C1 | inactive
CN(C)CCCCNC(=O)[C@@H]1C[C@@H]2C(=O)N[C@@H](CCCCN)C(=O)N2[C@@H]1c1ccc(O)cc1 | inactive
COc1ccccc1S(=O)(=O)N(C)C[C@H]1OCc2cn(nn2)CCCC(=O)N([C@@H](C)CO)C[C@@H]1C | inactive
Cc1ccc(S(=O)(=O)Nc2ccc3c(c2)C(=O)N([C@H](C)CO)C[C@@H](C)[C@@H](CN(C)S(=O)(=O)c2ccccc2)O3)cc1 | inactive
COCC(=O)N1C[C@H](C)[C@@H](OC)CN(C)C(=O)c2cc(NC(=O)c3ccc(F)cc3)ccc2OC[C@@H]1C | inactive
COCC(=O)Nc1ccc2c(c1)OC[C@@H](C)N(Cc1ccccc1F)C[C@@H](C)[C@H](OC)CN(C)C2=O | inactive
COc1ccc(NC(=O)Nc2cccc3c2O[C@H](CN(C)C(=O)Nc2ccc(C(F)(F)F)cc2)[C@H](C)CN([C@H](C)CO)C3=O)cc1 | inactive
O=C(O)c1ccc2c(ccc3nn(-c4ccc(/C=C/c5ccc(-n6nc7ccc8cc(C(=O)O)ccc8c7n6)cc5S(=O)(=O)O)c(S(=O)(=O)O)c4)nc32)c1 | inactive
C[C@@H]1CN([C@@H](C)CO)C(=O)c2cc(NC(=O)Cc3cn(C)c4ccccc34)ccc2O[C@@H]1CN(C)Cc1ccc(-c2ccccc2)cc1 | active
COc1ccc(NC(=O)Nc2ccc3c(c2)C(=O)N([C@@H](C)CO)C[C@H](C)[C@H](CN(C)Cc2ccc(C(F)(F)F)cc2)OCCCC[C@H](C)O3)cc1 | active
CC1=C(C(=O)OCCN(Cc2ccccc2)c2ccccc2)[C@H](c2cccc([N+](=O)[O-])c2)C(P2(=O)OCC(C)(C)CO2)=C(C)N1 | inactive
COc1ccc(CN(C)C[C@H]2Oc3ccc(NC(=O)Nc4ccc(C(F)(F)F)cc4)cc3C(=O)N([C@H](C)CO)C[C@H]2C)cc1 | active

SMILES | cytotoxicity call
CCCNC(=O)N(C)C[C@@H]1Oc2cc(C#Cc3ccccn3)ccc2S(=O)(=O)N([C@H](C)CO)C[C@H]1C | inactive
N=C(N)N/N=C1\CCc2c(C(=N)N)cccc21 | inactive
COc1ccc(NC(=O)Nc2ccc3c(c2)C(=O)N([C@H](C)CO)C[C@@H](C)[C@H](CN(C)S(=O)(=O)c2ccc(OC)cc2)OCCCC[C@H](C)O3)cc1 | inactive
CN(C)c1nc(N)nc(CSc2nnnn2C)n1 | inactive
CC(C)NC(=O)[C@@]1(C)c2ccccc2C(=O)N(Cc2cc(C(F)(F)F)cc(C(F)(F)F)c2)[C@H]1c1ccc(CO)cc1 | inactive
C[C@H]1CN([C@@H](C)CO)C(=O)c2cc(NC(=O)CCCN(C)C)ccc2O[C@@H]1CN(C)C(=O)Nc1ccc2c(c1)OCO2 | inactive
CC(C)c1c(O)ccc2c1CC[C@H]1C(C)(C)CCC[C@]21C | active
NCC1CCN(Cc2ccccc2)CC1 | inactive
COc1cccc(-c2cnc3c(c2)C(=O)N([C@H](C)CO)C[C@H](C)[C@H](CN(C)S(=O)(=O)c2cccc(OC)c2)O3)c1 | inactive
O=c1nc(C(F)(F)F)[nH]c2nc[nH]c12 | inactive
C#CCOc1ccc(-c2c(C(=O)NC3CCCCC3)oc(OC)c2S(=O)(=O)c2ccc(Cl)cc2)cc1 | active
C[C@@H]1CN([C@H](C)CO)C(=O)CCCn2cc(nn2)CO[C@@H]1CN(C)S(=O)(=O)c1ccccc1C#N | inactive
COc1ccc(S(=O)(=O)N(C)C[C@H]2Oc3c(cccc3N(C)C)C(=O)N([C@@H](C)CO)C[C@H]2C)cc1 | inactive
CC(C)NC(=O)N(C)C[C@@H]1Oc2ccc(NC(=O)NC3CCCCC3)cc2C(=O)N([C@@H](C)CO)C[C@H]1C | inactive
Cc1ccc(S(=O)(=O)N(C)C[C@@H]2OCCCC[C@@H](C)Oc3ccc(NS(=O)(=O)c4ccc(Cl)cc4)cc3C(=O)N([C@@H](C)CO)C[C@@H]2C)cc1 | inactive
Cc1noc(C)c1S(=O)(=O)Nc1ccc2c(c1)C(=O)N([C@H](C)CO)C[C@@H](C)[C@@H](CN(C)C(=O)Nc1cccc3ccccc13)OCCCC[C@@H](C)O2 | inactive
COC(=O)C(CC#Cc1ccc2c(c1)[C@]1(C(=O)N2)[C@H](c2ccc(O)cc2)N2[C@H](c3ccccc3)[C@H](c3ccccc3)OC(=O)[C@H]2[C@@H]1C(=O)NC[C@H](O)c1ccccc1)C(=O)OC | inactive
C[C@@H]1CN([C@@H](C)CO)C(=O)c2cccc(NC(=O)Nc3ccc(F)cc3)c2O[C@@H]1CN(C)C(=O)Nc1cccc2ccccc12 | inactive
C=CC[C@H](CC(=O)NCCO)C(=O)NC[C@@H](OC(=O)[C@@H](CC=C)CC(=O)OC(C)(C)C)c1ccccc1 | inactive
C[C@@H]1CN([C@@H](C)CO)C(=O)c2cc(NS(=O)(=O)c3ccc(F)cc3)ccc2O[C@@H]1CN(C)Cc1ccc(-c2ccccc2)cc1 | active
C[C@@H]1CN([C@H](C)CO)C(=O)c2cc(NS(=O)(=O)c3ccc(Cl)cc3)ccc2O[C@@H](C)CCCCO[C@H]1CN(C)Cc1ccc(C(F)(F)F)cc1 | active
